Assay results from PubChem BioAssay AID1159580 (chemical genetic matrix, 2015).
Where “and” joins values, the source holds several entries; their conditions need not be identical. Equal entries are not always repeated. About 2,000 (36%) of roughly 5,500 compounds were called active. Inconclusive results (about 18%) are left out. Cut-off read from the data, not from the text of the source: active = normalized growth mostly below about 0.91 (no sharp cut-off); inconclusive = no clear call, values can overlap the other calls; inactive = mostly above about 0.92. The list shows a part of the results.

Assay: chemical genetic growth profiling, strain panel (AID 1159580);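 note: tested at 20 µM; growth read once vehicle control cultures reached saturation at 30 °C; 1 = growth at the plate median or of vehicle wells; lower values mean less growth of the strain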
Details: S. cerevisiae deletion strains, growth OD

Measured: normalized growth

CNC(Cc1c[nH]c2ccccc12)C(=O)O (stereo not drawn)
inactive: locus YAL013W, strain DEP1, hits give low values 0.988 | locus YAL021C, strain ccr4, hits give low values 0.972 | locus YAL026C, strain drs2, hits give low values 0.982 | locus YAL030W, strain snc1, hits give low values 0.974 | locus YBL061C, strain skt5, hits give low values 0.986 | locus YBR009C, strain hhf1, hits give low values 0.976 | locus YBR021W, strain FUR4, hits give low values 1 | locus YBR023C, strain chs3, hits give low values 0.994 | locus YBR171W, strain sec66, hits give low values 0.986 | locus YBR229C, strain ROT2, hits give low values 0.959 | locus YBR231C, strain swc5, hits give low values 1 | locus YBR279W, strain paf1, hits give low values 0.997 | locus YCL011C, strain gbp2, hits give low values 0.985 | locus YCL016C, strain dcc1, hits give low values 0.976 | locus YCL029C, strain bik1, hits give low values 0.996 | locus YCL061C, strain MRC1, hits give low values 0.983 | locus YCL069W, strain vba3, hits give low values 0.977 | locus YCR088W, strain abp1, hits give low values 0.991 | locus YDL005C, strain med2, hits give low values 0.975 | locus YDL035C, strain GPR1, hits give low values 0.931 | locus YDL040C, strain nat1, hits give low values 0.976 | locus YDL074C, strain BRE1, hits give low values 0.981 | locus YDL101C, strain DUN1, hits give low values 0.982 | locus YDL134C, strain PPH21, hits give low values 0.972 | locus YDL185W, strain tfp1, hits give low values 0.97 | locus YDL192W, strain arf1, hits give low values 0.986 | locus YDR001C, strain nth1, hits give low values 0.976 | locus YDR069C, strain doa4, hits give low values 0.991 | locus YDR101C, strain arx1, hits give low values 1.04 | locus YDR137W, strain rgp1, hits give low values 1.01 | locus YDR159W, strain sac3, hits give low values 0.986 | locus YDR162C, strain NBP2, hits give low values 0.994 | locus YDR195W, strain ref2 0.944 | locus YDR297W, strain sur2, hits give low values 0.99 | locus YDR318W, strain mcm21, hits give low values 0.973 | locus YDR334W, strain swr1, hits give low values 0.983 | locus YDR335W, strain msn5, hits give low values 0.987 | locus YDR388W, hits give low values 0.989 | locus YDR392W, strain spt3, hits give low values 0.963 | locus YDR502C, strain sam2, hits give low values 0.992 | locus YEL003W, strain gim4, hits give low values 1 | locus YEL037C, strain rad23, hits give low values 0.978 | locus YEL061C, strain CIN8 (second series), hits give low values 0.976 | locus YEL061C, strain CIN8, hits give low values 0.987 | locus YER015W, strain faa2, hits give low values 0.986 | locus YER016W, strain bim1, hits give low values 0.988 | locus YER110C, hits give low values 0.99 | locus YER111C, strain swi4, hits give low values 0.988 | locus YER155C, strain BEM2 (second series), hits give low values 0.996 | locus YER155C, strain BEM2, hits give low values 1 | locus YER167W, strain BCK2, hits give low values 1.01 | locus YFR010W, strain ubp6, hits give low values 0.988 | locus YGL078C, strain dbp3, hits give low values 0.996 | locus YGL086W, strain mad1, hits give low values 1.02 | locus YGL167C, strain pmr1, hits give low values 0.971 | locus YGL173C, strain kem1, hits give low values 0.996 | locus YGL227W, strain vid30, hits give low values 0.988 | locus YGL240W, strain doc1, hits give low values 1 | locus YGL248W, strain PDE1, hits give low values 0.972 | locus YGL253W, strain hxk2, hits give low values 0.995 | locus YGR135W, strain pre9, hits give low values 0.973 | locus YGR252W, strain gcn5, hits give low values 0.929 | locus YHR013C, strain ard1, hits give low values 0.978 | locus YHR027C, strain rpn1, hits give low values 0.982 | locus YHR030C, strain SLT2, hits give low values 1 and 0.971 | locus YHR079C, strain IRE1 (second series), hits give low values 0.991 | locus YHR079C, strain IRE1, hits give low values 0.97 | locus YHR094C, strain hxt1, hits give low values 0.979 | locus YHR129C, strain ARP1, hits give low values 0.996 | locus YHR142W, strain chs7, hits give low values 0.986 | locus YHR200W, strain rpn10, hits give low values 0.986 | locus YIL066C, strain RNR3, hits give low values 0.973 | locus YIL073C, strain SPO22, hits give low values 0.977 | locus YIL125W, strain kgd1, hits give low values 0.994 | locus YIR030C, strain dcg1, hits give low values 0.997 | locus YJL092W, strain hpr5, hits give low values 0.977 | locus YJL095W, strain BCK1 (second series), hits give low values 0.981 | locus YJL095W, strain BCK1, hits give low values 0.973 and 1.05 | locus YJL115W, strain asf1, hits give low values 0.971 | locus YJL129C, strain trk1, hits give low values 0.971 | locus YJL134W, strain LCB3, hits give low values 0.985 | locus YJL154C, strain vps35, hits give low values 0.986 | locus YJL164C, strain tpk1, hits give low values 0.968 | locus YJL166W, strain qcr8, hits give low values 0.99 | locus YJL168C, strain set2, hits give low values 0.992 | locus YJL187C, strain SWE1 (second series), hits give low values 0.971 | locus YJL187C, strain SWE1, hits give low values 0.99 | locus YJR043C, strain POL32, hits give low values 0.974
